Data as given in the supplement of paper PMC10849652.
Of roughly 7,900 targets only a part is listed; those with a hit were picked by preference. About 0.6% of all pairs of compound and target were hits. A number with no mark means an inactive call.

Key:
Experiment in all cases: log2 fold change, soluble protein after heating vs DMSO (PISA); higher = thermal stabilisation; K562 cells, 10 uM, 30 min; active = over 0.2 and 3.5 SD of the protein, either way, in both replicates (recomputed)
[1] = compound: C1COCCN1CCN2C3=CC=CC=C3N=C2NC(=O)C4=CC(=CC=C4)[N+](=O)[O-] [IRAK-1-4 Inhibitor I]
How it was run: (§1)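 Soluble protein was defined as the supernatant after 21,000xg for 90 min. It came from K562 cells at 2×10^6 cells/mL given 10 μM compound for 30 min, heated in aliquots for 3 min across 48°C-58°C, pooled, and extracted in PBS with 0.5% NP-40 at 4°C, and was quantified by TMTpro 16plex LC-MS/MS with equalised channel sums. Thermal stability against control samples, from duplicates, is reported as log2 fold change.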

[2] = compound: C=CC(=O)N1CCC[C@@H](n2nc(-c3ccc(Oc4ccccc4)cc3)c3c(N)ncnc32)C1 [ibrutinib]
How it was run: as §1

[3] = compound: CC(=O)c1cnc2ccc(-c3cc(Cl)c(O)c(Cl)c3)nc2c1N[C@H]1CC[C@H](CN(C)C)CC1
How it was run: as §1

[4] = compound: CC(C)(C)Cn1c(N)nc2ccc(-c3[nH]c(C(C)(C)C)nc3-c3ccc(F)cc3)nc21 [ralimetinib]
How it was run: as §1

[5] = compound: CC(C)(O)CC(=O)NCCn1ccc2ncnc(Nc3ccc(Oc4cccc(C(F)(F)F)c4)c(Cl)c3)c21
How it was run: as §1

[6] = compound: CC(C)C1=C2N=C(C=C(N2N=C1)NCC3=CC=CC=C3)NCCCCCCN
How it was run: as §1

[7] = compound: CC(C)C[C@@H](C=O)NC(=O)[C@H](CC(C)C)NC(=O)[C@H](CC(C)C)NC(=O)OCc1ccccc1
How it was run: as §1

[8] = compound: CC(C)N(C[C@H]1O[C@@H](n2cnc3c(N)ncnc32)[C@H](O)[C@@H]1O)[C@H]1C[C@@H](CCc2nc3cc(C(C)(C)C)ccc3[nH]2)C1 [pinometostat]
How it was run: as §1

[9] = compound: CC1=C(C(CC(=O)N1)C2=CC=C(C=C2)C(F)(F)F)C(=O)NC3=C(C=C4C(=C3)C=NN4)F
How it was run: as §1

[10] = compound: CC1=C(C2=C(C=C1)C(=O)C3=CC=CC=C3N2CCCN)C
How it was run: as §1

UniProt Q7Z7E8, sequence (Q7Z7E8 whole entry, looked up): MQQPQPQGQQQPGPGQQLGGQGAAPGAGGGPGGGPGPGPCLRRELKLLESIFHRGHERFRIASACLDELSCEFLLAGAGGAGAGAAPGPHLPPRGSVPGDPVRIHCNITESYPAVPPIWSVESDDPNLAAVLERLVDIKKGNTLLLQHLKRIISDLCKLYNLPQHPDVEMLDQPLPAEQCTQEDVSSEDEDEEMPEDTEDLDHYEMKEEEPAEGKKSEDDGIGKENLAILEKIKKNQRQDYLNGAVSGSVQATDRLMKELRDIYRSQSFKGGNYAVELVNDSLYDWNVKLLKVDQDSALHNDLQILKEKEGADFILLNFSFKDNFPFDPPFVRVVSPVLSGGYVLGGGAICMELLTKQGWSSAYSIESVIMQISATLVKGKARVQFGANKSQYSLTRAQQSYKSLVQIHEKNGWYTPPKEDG
UniProt Q86Y07, sequence (Q86Y07 whole entry, looked up): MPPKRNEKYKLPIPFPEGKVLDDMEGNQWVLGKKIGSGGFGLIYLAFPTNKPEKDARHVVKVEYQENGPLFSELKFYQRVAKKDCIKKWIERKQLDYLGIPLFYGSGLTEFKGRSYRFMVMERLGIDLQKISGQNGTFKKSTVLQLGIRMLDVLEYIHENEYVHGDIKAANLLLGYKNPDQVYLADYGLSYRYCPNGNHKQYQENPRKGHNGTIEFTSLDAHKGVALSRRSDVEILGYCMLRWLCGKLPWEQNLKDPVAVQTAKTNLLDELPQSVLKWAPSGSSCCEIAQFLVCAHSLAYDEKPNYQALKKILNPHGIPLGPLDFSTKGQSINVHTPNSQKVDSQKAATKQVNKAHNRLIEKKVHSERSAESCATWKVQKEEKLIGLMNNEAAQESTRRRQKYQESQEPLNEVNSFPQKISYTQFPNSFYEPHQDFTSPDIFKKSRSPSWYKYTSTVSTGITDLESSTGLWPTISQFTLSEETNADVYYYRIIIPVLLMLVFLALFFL
UniProt Q8IWV8, sequence (Q8IWV8 whole entry, looked up): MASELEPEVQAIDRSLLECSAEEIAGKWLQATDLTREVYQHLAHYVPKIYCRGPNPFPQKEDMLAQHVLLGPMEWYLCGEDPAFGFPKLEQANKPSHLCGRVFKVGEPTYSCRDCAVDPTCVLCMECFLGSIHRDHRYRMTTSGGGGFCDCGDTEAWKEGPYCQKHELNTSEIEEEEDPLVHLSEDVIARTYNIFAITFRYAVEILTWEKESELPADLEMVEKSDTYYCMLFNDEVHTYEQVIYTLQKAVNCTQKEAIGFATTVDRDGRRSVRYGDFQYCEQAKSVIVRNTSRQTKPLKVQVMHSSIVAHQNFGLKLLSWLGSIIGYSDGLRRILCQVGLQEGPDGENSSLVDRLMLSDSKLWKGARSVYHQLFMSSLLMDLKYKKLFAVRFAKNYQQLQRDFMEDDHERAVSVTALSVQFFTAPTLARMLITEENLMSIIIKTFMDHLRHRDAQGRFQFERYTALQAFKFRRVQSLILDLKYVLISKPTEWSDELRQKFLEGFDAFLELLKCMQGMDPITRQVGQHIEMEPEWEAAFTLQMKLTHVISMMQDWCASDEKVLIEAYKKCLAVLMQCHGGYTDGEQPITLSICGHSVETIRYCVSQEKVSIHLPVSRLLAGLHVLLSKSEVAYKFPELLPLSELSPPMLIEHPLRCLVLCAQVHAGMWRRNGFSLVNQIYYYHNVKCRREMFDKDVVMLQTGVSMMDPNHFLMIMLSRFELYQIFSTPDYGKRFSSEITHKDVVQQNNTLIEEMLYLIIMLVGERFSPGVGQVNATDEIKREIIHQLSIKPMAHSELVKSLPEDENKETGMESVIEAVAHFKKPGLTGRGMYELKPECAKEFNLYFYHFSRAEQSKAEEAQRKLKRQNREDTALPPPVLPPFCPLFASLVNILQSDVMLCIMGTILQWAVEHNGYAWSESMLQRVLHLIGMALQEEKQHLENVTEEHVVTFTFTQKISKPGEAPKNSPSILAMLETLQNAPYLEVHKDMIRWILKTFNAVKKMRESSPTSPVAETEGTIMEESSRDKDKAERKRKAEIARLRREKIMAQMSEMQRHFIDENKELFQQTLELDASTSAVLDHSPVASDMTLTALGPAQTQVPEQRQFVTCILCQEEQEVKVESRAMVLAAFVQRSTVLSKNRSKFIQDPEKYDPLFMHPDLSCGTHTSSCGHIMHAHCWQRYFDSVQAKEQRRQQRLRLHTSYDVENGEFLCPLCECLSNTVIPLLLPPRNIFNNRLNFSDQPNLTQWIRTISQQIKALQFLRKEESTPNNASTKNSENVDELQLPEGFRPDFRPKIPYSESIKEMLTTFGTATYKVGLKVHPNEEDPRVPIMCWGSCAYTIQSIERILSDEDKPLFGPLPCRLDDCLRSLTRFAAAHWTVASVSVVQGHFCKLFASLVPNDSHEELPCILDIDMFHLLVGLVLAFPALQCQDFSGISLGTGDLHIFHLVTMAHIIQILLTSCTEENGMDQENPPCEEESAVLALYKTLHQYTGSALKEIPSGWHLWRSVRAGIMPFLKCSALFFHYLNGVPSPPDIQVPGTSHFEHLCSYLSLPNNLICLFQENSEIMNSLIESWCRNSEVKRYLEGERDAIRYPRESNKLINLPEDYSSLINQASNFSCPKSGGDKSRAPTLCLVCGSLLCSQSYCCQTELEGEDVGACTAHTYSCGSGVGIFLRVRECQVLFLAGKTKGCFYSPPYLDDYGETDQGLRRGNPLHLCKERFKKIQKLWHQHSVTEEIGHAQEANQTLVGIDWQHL
UniProt Q96AJ9, sequence (Q96AJ9 whole entry, looked up): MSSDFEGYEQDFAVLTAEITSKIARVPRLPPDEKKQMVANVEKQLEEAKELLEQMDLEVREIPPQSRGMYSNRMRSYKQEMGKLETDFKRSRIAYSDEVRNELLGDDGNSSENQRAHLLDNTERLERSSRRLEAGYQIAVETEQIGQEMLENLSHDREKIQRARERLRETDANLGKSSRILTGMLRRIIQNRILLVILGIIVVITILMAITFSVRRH
UniProt Q6NUQ4, sequence (Q6NUQ4 whole entry, looked up): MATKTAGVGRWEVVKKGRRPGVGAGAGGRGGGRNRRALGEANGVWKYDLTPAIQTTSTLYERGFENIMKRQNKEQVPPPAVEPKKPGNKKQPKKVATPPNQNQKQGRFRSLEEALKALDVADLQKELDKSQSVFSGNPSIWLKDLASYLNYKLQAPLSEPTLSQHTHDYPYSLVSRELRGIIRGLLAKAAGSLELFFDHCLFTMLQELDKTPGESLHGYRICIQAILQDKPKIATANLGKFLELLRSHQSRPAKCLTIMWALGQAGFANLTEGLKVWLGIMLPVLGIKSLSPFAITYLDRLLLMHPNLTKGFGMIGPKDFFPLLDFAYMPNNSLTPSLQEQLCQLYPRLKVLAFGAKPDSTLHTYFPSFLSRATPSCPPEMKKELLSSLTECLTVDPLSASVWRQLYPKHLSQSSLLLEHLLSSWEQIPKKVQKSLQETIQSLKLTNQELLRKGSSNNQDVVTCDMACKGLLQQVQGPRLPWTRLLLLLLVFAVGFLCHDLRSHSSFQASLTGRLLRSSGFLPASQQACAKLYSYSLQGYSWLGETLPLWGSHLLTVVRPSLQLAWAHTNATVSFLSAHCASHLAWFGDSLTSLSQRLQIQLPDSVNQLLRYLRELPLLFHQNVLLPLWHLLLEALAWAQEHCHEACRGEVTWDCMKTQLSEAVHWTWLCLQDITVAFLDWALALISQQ
UniProt Q9H3M7, sequence (Q9H3M7 whole entry, looked up): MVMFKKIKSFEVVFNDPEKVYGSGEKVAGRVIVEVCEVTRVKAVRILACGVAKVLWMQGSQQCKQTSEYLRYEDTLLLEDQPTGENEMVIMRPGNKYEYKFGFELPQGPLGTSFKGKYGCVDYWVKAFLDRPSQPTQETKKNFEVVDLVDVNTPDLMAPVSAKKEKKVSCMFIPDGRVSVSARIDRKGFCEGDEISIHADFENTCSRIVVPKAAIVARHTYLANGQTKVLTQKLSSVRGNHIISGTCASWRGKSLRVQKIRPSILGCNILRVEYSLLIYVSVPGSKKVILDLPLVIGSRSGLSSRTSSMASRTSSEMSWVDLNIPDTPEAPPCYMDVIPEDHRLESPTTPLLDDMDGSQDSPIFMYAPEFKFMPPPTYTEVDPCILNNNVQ
UniProt Q9NQ34, sequence (Q9NQ34 whole entry, looked up): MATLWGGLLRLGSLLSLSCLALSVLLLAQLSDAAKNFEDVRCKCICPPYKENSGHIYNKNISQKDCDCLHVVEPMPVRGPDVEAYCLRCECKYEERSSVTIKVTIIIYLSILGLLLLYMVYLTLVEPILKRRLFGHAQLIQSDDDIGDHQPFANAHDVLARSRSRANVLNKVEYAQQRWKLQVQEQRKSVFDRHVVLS
UniProt Q15629, sequence (Q15629 whole entry, looked up): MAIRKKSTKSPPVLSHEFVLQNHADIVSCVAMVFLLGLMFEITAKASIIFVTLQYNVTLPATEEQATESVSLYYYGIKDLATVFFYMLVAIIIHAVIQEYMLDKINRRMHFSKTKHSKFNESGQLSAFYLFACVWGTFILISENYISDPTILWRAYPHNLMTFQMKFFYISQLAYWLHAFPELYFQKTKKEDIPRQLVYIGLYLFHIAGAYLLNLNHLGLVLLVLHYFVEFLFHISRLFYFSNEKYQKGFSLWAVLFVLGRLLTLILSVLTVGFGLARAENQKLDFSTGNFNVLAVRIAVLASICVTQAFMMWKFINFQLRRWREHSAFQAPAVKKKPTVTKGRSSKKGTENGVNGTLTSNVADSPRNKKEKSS
UniProt Q9Y3C0, sequence (Q9Y3C0 whole entry, looked up): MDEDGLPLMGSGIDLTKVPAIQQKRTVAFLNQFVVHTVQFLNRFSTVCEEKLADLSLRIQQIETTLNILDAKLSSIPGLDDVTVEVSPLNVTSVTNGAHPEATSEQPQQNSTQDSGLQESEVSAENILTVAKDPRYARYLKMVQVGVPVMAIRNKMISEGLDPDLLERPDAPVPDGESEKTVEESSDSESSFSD
UniProt Q86SZ2, sequence (Q86SZ2 whole entry, looked up): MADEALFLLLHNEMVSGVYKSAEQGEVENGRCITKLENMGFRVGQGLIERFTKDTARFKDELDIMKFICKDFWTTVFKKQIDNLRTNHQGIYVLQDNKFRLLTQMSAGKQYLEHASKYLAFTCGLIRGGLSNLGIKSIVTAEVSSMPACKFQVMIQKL

Target | log2 fold change [1] | log2 fold change [2] | log2 fold change [3] | log2 fold change [4] | log2 fold change [5] | log2 fold change [6] | log2 fold change [7] | log2 fold change [8] | log2 fold change [9] | log2 fold change [10]
WDR46 (UniProt O15213) | -0.159 | 0.099 | 0.15 | 0.175 | 0.066 | 0.192 | 0.154 | 0.242 | 0.033 | -0.382
TMEM214 (UniProt Q6NUQ4) | -0.076 | -0.063 | 0.028 | -0.03 | 0.019 | 0.066 | 0.044 | 0.073 | 0.014 | 0.074
TRMT2A (UniProt Q8IZ69) | -0.028 | 0.005 | -0.098 | 0.039 | 0.013 | -0.146 | 0.034 | 0.085 | 0.018 | -0.142
VWA8 (UniProt A3KMH1) | 0.022 | -0.015 | -0.041 | 0.016 | -0.115 | -0.149 | -0.032 | -0.004 | 0.009 | 0.021
VRK2 (UniProt Q86Y07) | 0.004 | 0.003 | 0.32 (active) | 0.21 | -0.088 | 0.027 | 0.074 | 0.075 | -0.03 | 0.109
WASHC3 (UniProt Q9Y3C0) | 0.096 | 0.015 | 0.023 | -0.033 | 0.024 | -0.166 | -0.041 | -0.074 | 0.059 | 0.032
TXNIP (UniProt Q9H3M7) | 0.05 | 0.016 | -0.053 | 0.13 | 0.072 | -0.371 | 0.128 | -0.083 | -0.097 | -0.42 (active)
TMEM9B (UniProt Q9NQ34) | -0.019 | 0.038 | -0.083 | 0.324 (active) | 0.014 | -0.082 | -0.006 | 0.015 | 0.027 | 0.038
VPS41 (UniProt P49754) | -0.002 | -0.033 | -0.019 | 0.052 | 0.019 | -0.383 (active) | 0.026 | 0.037 | 0.003 | 0.063
TRAM1 (UniProt Q15629) | -0.036 | -0.051 | -0.032 | -0.014 | -0.016 | -0.889 (active) | 0.012 | -0.011 | 0.016 | 0.119
UBE2Q1 (UniProt Q7Z7E8) | 0.024 | -0.012 | 0.029 | -0.015 | -0.062 | -0.192 | -0.11 | 0.005 | -0.01 | -0.006
TRAPPC6B (UniProt Q86SZ2) | -0.022 | 0.032 | -0.001 | -0.015 | -0.138 | 0.032 | 0.032 | -0.036 | 0.004 | 0.004
UBR2 (UniProt Q8IWV8) | 0.002 | -0.102 | -0.11 | 0.029 | -0.086 | -0.058 | 0.351 (active) | 0.137 | -0.01 | 0.076
VTI1A (UniProt Q96AJ9) | 0.095 | 0.012 | -0.009 | -0.111 | 0.019 | 0.005 | 0.028 | -0.016 | 0.028 | -0.01
